# Shown are actives, neighbours in structure and some others; about 4.1% of the full set was active somewhere.
# DAX1 inh-1 – blocks DAX1 repression of SF-1 activated StAR promoter | HEK293T StAR-luciferase reporter, SF-1/DAX-1 repression relief | inhibition, % at 6.8 µM | 1.1% of 370,000 active;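 active = inhibition above the mean over all tested compounds plus 3 SD, cut at about 3.6% in these data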;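 note: 0% = DAX-1 cells with DMSO and 100% = cells lacking DAX-1 with DMSO; higher inhibition means more luminescence from relief of DAX-1 repression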
# ssDAF12 agonist – activators of S. stercoralis DAF-12 nuclear receptor; HEK293 ssDAF-12/GRIP1 lit1-tk-luc reporter, luminescence; % of 3 µM dafachronic acid response; activation, % at 6.8 µM; 1% of 370,000 active;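 active = activation above the mean over all tested compounds plus 3 SD, cut at about 0.9% in these data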;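 note: 0% = DMSO-only wells and 100% = 3 µM delta7-dafachronic acid wells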
# PolyA inh – inhibitors of polyadenylation in S. cerevisiae; S. cerevisiae SKY197-pL101 polyadenylation reporter, beta-gal luminescence; efflux-impaired pdr1/pdr3 knockout yeast; score 100 = 6 SD above DMSO; AID 1875; 0.02% of 300,000 active; activity score, % at 12 µM;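 active = lowest replicate activity score at least 50, where 100 means six control SD above control mean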;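 note: yeast exposed to compound for 9 h at 30 °C; higher score means more reporter readthrough which indicates perturbed polyadenylation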
# hcDAF-12 act – activators of H. contortus DAF-12 nuclear receptor; 1.4% of 370,000 active; AID 652067; activation, % at 6.8 µM; HEK293 hcDAF-12 lit1-tk-luc reporter, luminescence; 0% DMSO, 100% Δ7-dafachronic acid;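 active = activation above the mean of all tested compounds plus 3 SD, cut at about 5.5% in these data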;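 note: 100% = response to 3 µM Δ7-dafachronic acid high control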
# hgDAF-12 ag – hgDAF-12 agonism, primary luciferase screen. HEK293 GAL4-hgDAF12 UAS-luciferase reporter, agonist luminescence; normalized to butyrate control. activation, % at 6.8 µM. 1.8% of 370,000 active. AID 687014;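 active = activation above a cutoff set at the mean of all screened compounds plus 3 SD, cut at about 10% in these data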;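 note: 0% = DMSO wells and 100% = sodium butyrate wells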
# DAX1 inh-2 – inhibitors of human orphan nuclear receptor DAX1 (NR0B1); P51843; HEK293 Gal4-DAX1 luciferase reporter, luminescence; inhibition, % at 6.75 µM; 0.99% of 340,000 active;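 active = inhibition above the mean over all tested compounds plus 3 SD, cut at about 4.2% in these data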;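 note: 0% = DAX1-transfected cells with DMSO and 100% = empty-vector control cells with DMSO; inhibition shows as a rise in luminescence from relieved DAX1 repression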
# Target sequence (P51843 207-470 limits assumed): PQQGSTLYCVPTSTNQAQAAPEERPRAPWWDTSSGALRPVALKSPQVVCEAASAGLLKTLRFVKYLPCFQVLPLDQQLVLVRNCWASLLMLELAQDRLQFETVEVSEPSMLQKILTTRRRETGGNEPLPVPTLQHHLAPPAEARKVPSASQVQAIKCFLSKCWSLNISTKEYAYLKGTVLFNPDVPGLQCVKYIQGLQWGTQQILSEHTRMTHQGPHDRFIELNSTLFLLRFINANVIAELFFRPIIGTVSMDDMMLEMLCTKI
# * = called active by the depositor; nt = not tested or not shown; ! = not active in a repeat.
SMILES,DAX1 inh-1,ssDAF12 agonist,PolyA inh,hcDAF-12 act,hgDAF-12 ag,DAX1 inh-2
FC(F)(F)c1ccccc1CN1CCCc2nc(-c3ccc(Br)cc3)ccc21,2,2.6*,nt,0,7,nt
C/C(=N/NC(=O)c1ccc2c(c1)OCO2)c1ccc(Br)s1,0,0.9*,1,0,3,1
NC(=O)c1c(NC(=O)c2ccc([N+](=O)[O-])o2)sc2c1CCCC2,0,2.0*,-36,4,1,0
CC(C)N(C(=O)COC(=O)c1ccc(Cl)s1)c1ccccc1,-1,-1,nt,0,0,1
N=c1n(CCN2CCCCC2)c2ccccc2n1CC(O)c1ccco1 (stereo not drawn),1,-1,-2,2,0,5.1*
COC(=O)C[C@@H]1CC[C@@H]2[C@@H](COc3ccc(NC(=O)Nc4ccc(F)cc4)cc3C(=O)N2C)O1,-1,0,nt,1,1,nt
O=C1C=CC2=C3c4cc(O)c(O)cc4CC3(O)COC2=C1O (stereo not drawn),1,-1,nt,0,-2,5.2*
CC(C)(C)c1ccc(S(=O)(=O)N2CCC(C(=O)NCC3COCCO3)CC2)cc1 (stereo not drawn),-1,-2,nt,-4,1,nt
Cc1ccccc1-c1nc(-c2ccccn2)no1,1,-1,nt,5,-3,-3
Cn1ccc(NC(=O)c2ccc([N+](=O)[O-])cc2)n1,1,0,nt,-2,1,7.0*
Nc1ccccc1-c1nc2ccccc2[nH]c1=O,1,-1,-6,2,6,1
Cc1cc(C)cc(C(=O)OCC(=O)NCc2cccs2)c1,0,-2,8,-3,0,2
Cc1cccc(Nc2nc(-c3ccccn3)cs2)n1,3,1.1*,-35,6.0*,13*,0
COc1ccc(S(=O)(=O)N2CCCC2CNC(=O)C(=O)Nc2ccc(C)cc2)cc1 (stereo not drawn),-2,-1,-16,-3,0,0
COCCCn1c(=O)/c(=C\c2cccc(OC)c2OC)s/c1=C(/C#N)C(=O)Nc1ccc(C(=O)O)cc1,0,-1,7,1,-2,4.3*
COc1ccccc1C(CNC(=O)c1cccc(S(=O)(=O)NCc2ccccc2)c1)N(C)C (stereo not drawn),0,-1,-13,0,0,4.8*
c1ccc(-c2noc(-c3cccnc3)n2)cc1,3.6*,0,3,3,9,0
CCCCOCC1CN(CCCC)S(=O)(=O)c2c(NCc3cc(OC)c(OC)c(OC)c3)cccc2O1 (stereo not drawn),-1,-2,nt,-2,-3,nt
O=C(N/N=C/C1CC2CCC1C2)C1CC1 (stereo not drawn),3.7*,-1,27,2,1,0
CC(=O)Cn1nnc(-c2ccc(C(F)(F)F)cc2)n1,1,-1,-12,-1,2,3
Cc1ccc(S(=O)(=O)Nc2cccc3cccnc23)c([N+](=O)[O-])c1,-9,-2,72*,-5,-10,-2
CCOC(=O)[C@]12CCC=C1N(Cc1ccc3c(c1)OCO3)C(=O)[C@H](CC(=O)NCCCOC)C2,0,-1,nt,-2,3,nt
COc1ccc(C(=O)CC(=O)c2ccccc2O)cc1,2,0,-14,5,11*,2
CN1CCc2c(sc(NC(=O)c3ccc([N+](=O)[O-])o3)c2C(N)=O)C1,-7,-1,3,-3,-7,-1
O=C(NC1CCCCN(Cc2cccc(Cl)c2)C1=O)c1ccc(F)c(F)c1 (stereo not drawn),0,-2,nt,-1,0,nt
SMILES,DAX1 inh-1,ssDAF12 agonist,PolyA inh,hcDAF-12 act,hgDAF-12 ag,DAX1 inh-2
Cc1cc2c(cc1C)/C(=N/NC(=O)c1ccccn1)CCC2,3,0,-3,4,11*,nt
Cc1c(Cc2ccccc2)c(=O)oc2c(C)c(OCc3nn[nH]n3)ccc12,0,-1,nt,-1,-2,5.3*
O=C(NCC(=O)N1CCCCCC1)c1ccc(Br)cc1,0,-1,5,0,2,4.4*
C(=NN=Cc1c[nH]c2ccccc12)c1c[nH]c2ccccc12,0,0,nt,6.1*,3,1
O=C(Nc1cnc2ccccn2c1=O)c1ccc(Cl)cc1,1,-1,2,1,13*,3
CCOCc1c(C(=O)N2CCN(CCOc3ccc(Cl)cc3)CC2)oc2ccccc12,-5,-1,nt,-3,-3,-3
N=c1oc2ccccc2cc1C(=O)Nc1ccccc1,2,0,-10,5.9*,13*,4
N#Cc1cccc(C#N)c1N1CCC(C#N)CC1,0,-1,3,-2,11*,nt
CC(=O)C1(C(=O)Nc2cc(C)cc(C)c2)CC(c2ccccn2)=NO1 (stereo not drawn),-1,1,nt,6,0,nt
CC1=CC(=O)C(C2CCCCC2)=C/C1=N\OS(=O)(=O)c1ccccc1,nt,-3,nt,-4,-6,nt
CC(=O)Cn1cnc2sc(-c3ccccc3)cc2c1=O,2,-1,-15,3,11*,1
C[C@@H]1CN(c2ccc(N3CCN(C(=O)OC(C)(C)C)C[C@@H]3C)cc2C#N)C[C@H](C)O1,-1,-1,nt,1,8,nt
COC(=O)[C@]12C[C@H](CC(=O)NCCCN3CCCC3=O)C(=O)N(Cc3ccccc3)C1=C[C@H](COCc1ccccc1)O[C@@H]2C,-1,-1,nt,-3,2,nt
COc1ccc(NC(=O)Nc2ccc(F)cc2F)cc1,1,1.1*,-3,3,6,3
Oc1ccc(N=Nc2ccccc2)cc1,1,0,-26,4,10,2
FC(F)(F)c1ccc(NCCc2ccccc2)nc1,0,-1,-10,-1,0,5.1*
CCOC(=O)Nc1ccc2c(c1)N(C(=O)OCCN(C)C)c1ccccc1CC2,1,-1,16,-1,1,5.1*!
Cn1cc(CN2CCCC(CO)(Cc3ccccc3)C2)c2ccccc21 (stereo not drawn),0,-1,-9,-2,1,4.9*
CCOc1ccc(CCNC(=O)CN2C(=O)CCSc3ccccc32)cc1OCC,0,-1,67*,-3,-1,0
O=c1[nH]c2ccccc2nc1/C=C/c1ccc(Cl)cc1,1,-1,-10,-1,2,1
COc1ccc(NC(=O)C2CCCC2)cc1,0,-1,3,1,5,1
Cc1csc(NC(=O)c2ccco2)n1,1,1.0*,8,1,5,1
Cn1c(CN2CCN(C(=O)c3ccccc3)CC2)nc2cc([N+](=O)[O-])ccc21,1,0.9*,12,0,-3,-2
O=C1C=CC(=O)N1c1ccc(Nc2ccccc2)cc1,0,-1,nt,-1,-2,0
COc1ccc2cc3c(N)nn(C(=O)c4ccc(F)cc4)c3nc2c1,0,-2,23,-1,12*,0
Oc1ccccc1C=NN1CCN(Cc2ccccc2)CC1,-1,-1,nt,-1,6,nt
